These results are taken from the supplement of paper PMC11219838.

A number with no mark means an inactive call.

This assay relates to Caenorhabditis elegans dauer (daf-2(e1370)). In words: proportion of mobile C. elegans dauer larvae relative to DMSO control (fraction of DMSO control); higher = more viable, less nematicidal, active = 0.63 or less; extreme values may be limits of the assay. As to conditions: 60 µM; 5 days; temperature: 20 °C. The method, then: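 DODA library (846 commercial 1,3,4- and 1,2,4-oxadiazole compounds plus commercial nematicide controls) screened at a single dose of 60 µM (0.6% DMSO) in 96-well plates, two biological replicates. Read-outs: C. elegans N2 L1 survival/reproduction score at day 6, 20 °C (0: 0-10 worms, 1: 11-20, 2: 21-50, 3: >50, 4: overgrown/starved). C. elegans daf-2 dauer, D. dipsaci and M. hapla J2 mobility at day 5, 20 °C, and P. penetrans mobility at day 5, 20 °C, each relative to DMSO controls. M. hapla egg hatching at day 12, 25 °C, relative to the mean of 8 DMSO wells on the same plate.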
Consider `CC[C@H](C)[C@H]1O[C@]2(C=C[C@@H]1C)C[C@@H]1C[C@@H](C/C=C(\C)[C@@H](O[C@H]3C[C@H](OC)[C@@H](O[C@H]4C[C@H](OC)[C@@H](O)[C@H](C)O4)[C@H](C)O3)[C@@H](C)/C=C/C=C3\CO[C@@H]4[C@H](O)C(C)=C[C@@H](C(=O)O1)[C@]34O)O2.CO[C@H]1C[C@H](O[C@H]2[C@H](C)O[C@@H](O[C@@H]3/C(C)=C/C[C@@H]4C[C@@H](C[C@]5(C=C[C@H](C)[C@@H](C(C)C)O5)O4)OC(=O)[C@@H]4C=C(C)[C@@H](O)[C@H]5OC/C(=C\C=C\[C@@H]3C)[C@]54O)C[C@@H]2OC)O[C@@H](C)[C@@H]1O` [abamectin], for which the “proportion of mobile C. elegans dauer larvae” value (from here on “proportion”) is 0.242 (active). With `CNC(=O)O/N=C(\SC)C(=O)N(C)C` [oxamyl], the “proportion” value was 1. For `O=C(NCCc1ncc(C(F)(F)F)cc1Cl)c1ccccc1C(F)(F)F` [fluopyram], the “proportion” value is 0 (active). Regarding `CC(C)NC(=O)N1CC(=O)N(c2cc(Cl)cc(Cl)c2)C1=O` [iprodione], the “proportion” value is 1.
